Data from PubChem BioAssay (NCI).
The panel holds about 83,000 compounds, 20% with a hit somewhere; the sample as a whole holds those more often.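 Testing used 96-well plates and a 48-hour single-concentration exposure. Example: -40 means 40% of the starting cells died.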 The source made the active and inactive calls. Rule for the calls: active = growth percent below 10; inactive = the rest.

Key:
Experiment in all cases: NCI-60 one-dose screen, 48 h (100 = growth as untreated, 0 = no growth, -100 = all killed)
Details in all cases: 10 µM unless noted
HCT-15 colon = test system: HCT-15 colon
HT29 colon = test system: HT29 colon
SNB-75 CNS = test system: SNB-75 CNS
SNB-19 CNS = test system: SNB-19 CNS
U251 CNS = test system: U251 CNS
PC-3 prostate = test system: PC-3 prostate
SK-MEL-5 melanoma = test system: SK-MEL-5 melanoma
UACC-62 melanoma = test system: UACC-62 melanoma
LOX IMVI melanoma = test system: LOX IMVI melanoma
SK-MEL-28 melanoma = test system: SK-MEL-28 melanoma

Measured: growth

COc1ccc2nc3cc(Cl)ccc3c(N3CCN(c4nccc(NCc5ccccc5)n4)CC3)c2c1
inactive: HCT-15 colon 47.5% | HT29 colon 52.7% | SNB-75 CNS 69.2% | SNB-19 CNS 96% | U251 CNS 69% | PC-3 prostate 78.7% | SK-MEL-5 melanoma 84% | UACC-62 melanoma 85.2% | LOX IMVI melanoma 31.3% | SK-MEL-28 melanoma 80.7%

O=C(O)c1c([N+](=O)[O-])cnc2ccccc12
inactive: HCT-15 colon 109% | HT29 colon 107% | SNB-75 CNS 88.4% | SNB-19 CNS 91% | U251 CNS 106% | PC-3 prostate 104% | SK-MEL-5 melanoma 97.4% | UACC-62 melanoma 99.4% | LOX IMVI melanoma 97.6% | SK-MEL-28 melanoma 125%

CC(=O)C1=C(O)C=C2Oc3c(C(=O)/C=C/c4c(Cl)cccc4Cl)c(O)c(C)c(O)c3[C@]2(C)C1=O
active: HCT-15 colon -50.4% | HT29 colon -18.5% | SNB-75 CNS -22.3% | SNB-19 CNS -23.7% | U251 CNS -33% | PC-3 prostate -3.69% | SK-MEL-5 melanoma -86.3% | UACC-62 melanoma -69.7% | LOX IMVI melanoma -51.9% | SK-MEL-28 melanoma -60.1%

O=C(Nc1ccc(Nc2cc(Nc3ccccc3)ncn2)cc1)Nc1cc(C(F)(F)F)ccc1F
inactive: HCT-15 colon 70.9% | HT29 colon 58.4% | SNB-75 CNS 57.1% | SNB-19 CNS 87.4% | U251 CNS 64.2% | PC-3 prostate 55.8% | SK-MEL-5 melanoma 82% | UACC-62 melanoma 65.8% | LOX IMVI melanoma 63.6% | SK-MEL-28 melanoma 71.9%

COC(/C=C/c1ccc([N+](=O)[O-])cc1)OC
active: LOX IMVI melanoma 8.46%
inactive: HCT-15 colon 116% | HT29 colon 94.7% | SNB-75 CNS 85.9% | SNB-19 CNS 91.2% | U251 CNS 74.5% | PC-3 prostate 95.1% | SK-MEL-5 melanoma 98.3% | UACC-62 melanoma 89.9% | SK-MEL-28 melanoma 93.5%

CNc1nc(C)c(-c2nc(Nc3cccc(S(N)(=O)=O)c3)ncc2F)s1
inactive: PC-3 prostate 11.7%
active: HCT-15 colon 1.76% | HT29 colon 0.997% | SNB-75 CNS -19.2% | SNB-19 CNS 7.87% | U251 CNS 4.31% | SK-MEL-5 melanoma -23.3% | UACC-62 melanoma -48.6% | LOX IMVI melanoma 0.394% | SK-MEL-28 melanoma -38%

O=C(CCCCN1CCOCC1)Nc1ccc(Cn2nnc3c2C(=O)c2nnn(Cc4ccc(NC(=O)CCCCN5CCOCC5)cc4)c2C3=O)cc1
active: HCT-15 colon -37% | HT29 colon -28.6% | SNB-75 CNS -92.3% | SNB-19 CNS -86.2% | U251 CNS -85.2% | PC-3 prostate 0.413% | SK-MEL-5 melanoma -95.8% | UACC-62 melanoma -80% | LOX IMVI melanoma -23.2% | SK-MEL-28 melanoma -54.9%

CN1CCOCCOCCOc2ccccc2NC(=O)c2nc(cnc2N)-c2ccc(cc2)S1(=O)=O
inactive: SNB-75 CNS 52.1% | SNB-19 CNS 82.5% | U251 CNS 54.6% | PC-3 prostate 53.5% | SK-MEL-5 melanoma 60.5% | UACC-62 melanoma 54.3% | LOX IMVI melanoma 30.1% | SK-MEL-28 melanoma 58.6%
active: HCT-15 colon 1.6% | HT29 colon 9.23%

COc1ccc(CN2C(=O)/C(=C\c3cc(OC)c(OC)c(OC)c3)c3cc(OC)ccc32)cc1
active: HCT-15 colon -36.6% | HT29 colon -25.3% | U251 CNS -48% | SK-MEL-5 melanoma 1.57% | UACC-62 melanoma -10.4% | LOX IMVI melanoma -71.8% | SK-MEL-28 melanoma -31.8%
inactive: SNB-75 CNS 28.3% | SNB-19 CNS 59.8% | PC-3 prostate 28.9%

CCN(C(=O)CN1CCN(c2cc3c(cc2F)c(=O)c(C(=O)O)cn3C2CC2)CC1)c1nc(-c2ccc(OC)cc2)cs1
active: HT29 colon 7.28% | LOX IMVI melanoma -57.9%
inactive: HCT-15 colon 51.5% | SNB-75 CNS 81.8% | SNB-19 CNS 78.2% | U251 CNS 14.1% | PC-3 prostate 20.9% | SK-MEL-5 melanoma 28.9% | UACC-62 melanoma 17.1% | SK-MEL-28 melanoma 45.1%

COc1cc(C(=O)/C=C/c2c(C)n([O-])c3ccc(C)cc3[n+]2=O)cc(OC)c1OC
inactive: HCT-15 colon 25.9% | HT29 colon 25.3% | SNB-75 CNS 73.2% | SNB-19 CNS 108% | U251 CNS 55.4% | PC-3 prostate 64.8% | SK-MEL-5 melanoma 89% | UACC-62 melanoma 54% | LOX IMVI melanoma 33% | SK-MEL-28 melanoma 72.1%

O=C1c2cccnc2C(=O)c2c1c(C(=O)OCCN1CCOCC1)c1ccccn21
active: HCT-15 colon -65.6% | HT29 colon -35.4% | SNB-75 CNS -13.9% | SNB-19 CNS 3.55% | U251 CNS -47.5% | SK-MEL-5 melanoma -90.5% | UACC-62 melanoma -52.7% | LOX IMVI melanoma -46% | SK-MEL-28 melanoma -3.26%
inactive: PC-3 prostate 15.3%

Nc1ccc(N2CCOCC2)cc1
inactive: HCT-15 colon 103% | HT29 colon 109% | SNB-75 CNS 91.9% | SNB-19 CNS 91.1% | U251 CNS 98% | PC-3 prostate 101% | SK-MEL-5 melanoma 92.7% | UACC-62 melanoma 86.6% | LOX IMVI melanoma 104% | SK-MEL-28 melanoma 118%

COc1c2ccccc2c(OC)c2[nH]c(=O)ccc12
inactive: HCT-15 colon 22.1% | HT29 colon 46.6% | SNB-19 CNS 12.2% | U251 CNS 28.4% | PC-3 prostate 67% | LOX IMVI melanoma 12.1% | SK-MEL-28 melanoma 25.4%
active: SNB-75 CNS -21.3% | SK-MEL-5 melanoma -96.7% | UACC-62 melanoma -6.37%

CCN(CC)CCC(=O)c1ccc(OC)c2ccccc12
inactive: HCT-15 colon 107% | HT29 colon 109% | SNB-75 CNS 89.1% | SNB-19 CNS 87% | U251 CNS 95.4% | PC-3 prostate 102% | SK-MEL-5 melanoma 107% | UACC-62 melanoma 90.6% | LOX IMVI melanoma 86.8% | SK-MEL-28 melanoma 122%

COc1ccc(C(=O)/C=C/c2cc3ccccc3[nH]c2=O)cc1
inactive: HCT-15 colon 46.4% | SNB-19 CNS 70.5% | U251 CNS 31.7% | PC-3 prostate 32.3% | SK-MEL-5 melanoma 72.5% | UACC-62 melanoma 67.7% | LOX IMVI melanoma 10.2% | SK-MEL-28 melanoma 88.2%
active: HT29 colon 6.09% | SNB-75 CNS 2%

CCOC(=O)CC(=O)c1c(C)cc(C)cc1C
inactive: HCT-15 colon 98.2% | HT29 colon 87.7% | SNB-75 CNS 112% | SNB-19 CNS 96.2% | U251 CNS 105% | PC-3 prostate 103% | SK-MEL-5 melanoma 100% | UACC-62 melanoma 96.9% | LOX IMVI melanoma 98.5% | SK-MEL-28 melanoma 118%

CS(=O)CCCCCN=C=S (stereo not given)
active: HCT-15 colon -16.9% | HT29 colon -13.3% | U251 CNS 9.01% | UACC-62 melanoma -8.14% | LOX IMVI melanoma -38.7% | SK-MEL-28 melanoma 6.92%
inactive: SNB-75 CNS 29.5% | SNB-19 CNS 28% | PC-3 prostate 32.4% | SK-MEL-5 melanoma 12.1%

COc1cc(/C=N/N(C)C)ccc1O
inactive: HCT-15 colon 105% | HT29 colon 93.8% | SNB-75 CNS 103% | SNB-19 CNS 99% | U251 CNS 81.8% | PC-3 prostate 90% | SK-MEL-5 melanoma 99.5% | UACC-62 melanoma 90.1% | LOX IMVI melanoma 108% | SK-MEL-28 melanoma 114%

CCOC(=O)c1c2c(n3ccc(NC(=O)CCN(CC)CC)cc13)C(=O)c1ncccc1C2=O
inactive: HCT-15 colon 50.3% | HT29 colon 38.4% | SNB-75 CNS 33% | SNB-19 CNS 53.3% | U251 CNS 53.2% | PC-3 prostate 61.1% | SK-MEL-5 melanoma 45.1% | UACC-62 melanoma 50.8% | LOX IMVI melanoma 10.3% | SK-MEL-28 melanoma 88.8%

O=C([C@@H](COCc1ccccc1)N1C(=O)[C@@H](N2C(=O)OC[C@@H]2c2ccccc2)[C@H]1/C=C/c1ccccc1)N1CCC(CCN2CCCCC2)CC1
inactive: HCT-15 colon 89.2% | HT29 colon 45.5% | SNB-75 CNS 90.9% | SNB-19 CNS 95.1% | U251 CNS 71.5% | PC-3 prostate 67.5% | SK-MEL-5 melanoma 81.6% | UACC-62 melanoma 95.5% | LOX IMVI melanoma 82.1% | SK-MEL-28 melanoma 73.2%

CC/C(Cc1ccccc1)=C(\c1ccc(OCCN2CCCC2)cc1)c1ccc(OC(C)=O)cc1
inactive: HCT-15 colon 60.5% | HT29 colon 24.4% | SNB-75 CNS 57.8% | SNB-19 CNS 105% | U251 CNS 57.2% | PC-3 prostate 79.5% | SK-MEL-5 melanoma 69.6% | UACC-62 melanoma 43.9% | LOX IMVI melanoma 48.2% | SK-MEL-28 melanoma 21%

O=C(O)c1ccc(=O)[nH]n1
inactive: HCT-15 colon 101% | HT29 colon 123% | SNB-75 CNS 98.4% | SNB-19 CNS 102% | U251 CNS 109% | PC-3 prostate 103% | SK-MEL-5 melanoma 110% | UACC-62 melanoma 98.2% | LOX IMVI melanoma 96.2% | SK-MEL-28 melanoma 109%

NC(N)=Nc1ccc(S(=O)(=O)O)cc1
inactive: HCT-15 colon 102% | HT29 colon 111% | SNB-75 CNS 88.7% | SNB-19 CNS 90% | U251 CNS 111% | PC-3 prostate 99.1% | SK-MEL-5 melanoma 101% | UACC-62 melanoma 86.9% | LOX IMVI melanoma 96.5% | SK-MEL-28 melanoma 103%

COc1ccc(CNc2nccnn2)cc1
inactive: HCT-15 colon 111% | HT29 colon 97.8% | SNB-75 CNS 85.6% | SNB-19 CNS 102% | U251 CNS 94.9% | PC-3 prostate 101% | SK-MEL-5 melanoma 101% | UACC-62 melanoma 93.4% | LOX IMVI melanoma 105% | SK-MEL-28 melanoma 97.7%

CC(=O)Oc1ccc(Nc2c3ccccc3nc3ccccc23)cc1
inactive: SNB-19 CNS 16.1% | SK-MEL-28 melanoma 25.8%
active: HCT-15 colon 1.67% | HT29 colon -38.4% | SNB-75 CNS 2.16% | U251 CNS 8.7% | PC-3 prostate 7.48% | SK-MEL-5 melanoma -73.2% | UACC-62 melanoma -45.3% | LOX IMVI melanoma -34.8%

CCOC(=O)C(Cc1cc(I)c(O)c(I)c1)NC(=O)c1ccccc1 (stereo not given)
inactive: HCT-15 colon 98.6% | HT29 colon 99.9% | SNB-75 CNS 94.5% | SNB-19 CNS 99.3% | U251 CNS 33.6% | PC-3 prostate 99.1% | SK-MEL-5 melanoma 100% | UACC-62 melanoma 92.2% | LOX IMVI melanoma 103% | SK-MEL-28 melanoma 101%
